Screen size: about 5,500 compounds; about 2,000 (36%) were called active. About 18% were inconclusive and are not listed. Rule as the data show it: active = normalized growth mostly below about 0.91 (no sharp cut-off); inconclusive = no clear call, values can overlap the other calls; inactive = mostly above about 0.92. Some of the results follow.
Assay: chemical genetic growth profiling, strain panel (AID 1159580);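 also: tested at 20 µM; growth read once vehicle control cultures reached saturation at 30 °C; 1 = growth at the plate median or of vehicle wells; lower values mean less growth of the strain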
Details: growth OD

Measured: normalized growth

Cc1cc(=O)oc2c(O)c(O)ccc12
inactive: S. cerevisiae deletion strains, locus YJR043C, strain POL32, hits give low values 1 | S. cerevisiae deletion strains, locus YJR066W, strain TOR1, hits give low values 0.94 | S. cerevisiae deletion strains, locus YJR075W, strain HOC1, hits give low values 1.02 | S. cerevisiae deletion strains, locus YKL009W, strain mrt4, hits give low values 0.979 | S. cerevisiae deletion strains, locus YKL068W, hits give low values 1 | S. cerevisiae deletion strains, locus YKL085W, strain MDH1 (second series), hits give low values 0.99 | S. cerevisiae deletion strains, locus YKL085W, strain MDH1, hits give low values 0.99 | S. cerevisiae deletion strains, locus YKL160W, strain elf1, hits give low values 0.992 | S. cerevisiae deletion strains, locus YKR001C, strain vps1, hits give low values 0.99 | S. cerevisiae deletion strains, locus YKR026C, strain gcn3, hits give low values 0.963 | S. cerevisiae deletion strains, locus YKR091W, strain srl3, hits give low values 0.974 | S. cerevisiae deletion strains, locus YLL001W, strain dnm1, hits give low values 0.956 | S. cerevisiae deletion strains, locus YLL026W, hits give low values 0.975 | S. cerevisiae deletion strains, locus YLL041C, strain sdh2, hits give low values 0.993 | S. cerevisiae deletion strains, locus YLR027C, strain aat2, hits give low values 0.968 | S. cerevisiae deletion strains, locus YLR039C, strain RIC1, hits give low values 0.953 | S. cerevisiae deletion strains, locus YLR058C, strain SHM2, hits give low values 1.02 | S. cerevisiae deletion strains, locus YLR102C, strain apc9, hits give low values 1.01 | S. cerevisiae deletion strains, locus YLR113W, strain HOG1, hits give low values 0.981 | S. cerevisiae deletion strains, locus YLR221C, strain rsa3, hits give low values 0.995 | S. cerevisiae deletion strains, locus YLR258W, strain gsy2, hits give low values 0.986 | S. cerevisiae deletion strains, locus YLR262C, strain YPT6 (second series), hits give low values 0.93 | S. cerevisiae deletion strains, locus YLR262C, strain YPT6, hits give low values 0.923 | S. cerevisiae deletion strains, locus YLR268W, strain sec22, hits give low values 0.992 | S. cerevisiae deletion strains, locus YLR320W, strain mms22, hits give low values 0.993 | S. cerevisiae deletion strains, locus YLR330W, strain CHS5, hits give low values 1.02 | S. cerevisiae deletion strains, locus YLR342W, strain FKS1 (second series), hits give low values 0.996 | S. cerevisiae deletion strains, locus YLR342W, strain FKS1, hits give low values 0.971 | S. cerevisiae deletion strains, locus YLR357W, strain rsc2, hits give low values 0.952 | S. cerevisiae deletion strains, locus YLR370C, strain arc18, hits give low values 0.958 | S. cerevisiae deletion strains, locus YLR371W, strain rom2, hits give low values 1 | S. cerevisiae deletion strains, locus YLR384C, strain iki3, hits give low values 0.954 | S. cerevisiae deletion strains, locus YLR418C, strain cdc73, hits give low values 1.03 | S. cerevisiae deletion strains, locus YML016C, strain PPZ1, hits give low values 1.01 | S. cerevisiae deletion strains, locus YML032C, strain rad52, hits give low values 0.997 | S. cerevisiae deletion strains, locus YML120C, strain ndi1, hits give low values 0.974 | S. cerevisiae deletion strains, locus YML124C, strain tub3, hits give low values 1 | S. cerevisiae deletion strains, locus YMR058W, strain fet3, hits give low values 0.964 | S. cerevisiae deletion strains, locus YMR078C, strain ctf18, hits give low values 0.976 | S. cerevisiae deletion strains, locus YMR125W, strain sto1, hits give low values 0.944 | S. cerevisiae deletion strains, locus YMR129W, hits give low values 0.976 | S. cerevisiae deletion strains, locus YMR205C, strain PFK2, hits give low values 0.96 | S. cerevisiae deletion strains, locus YMR223W, strain ubp8, hits give low values 1.02 | S. cerevisiae deletion strains, locus YMR231W, strain pep5, hits give low values 0.967 | S. cerevisiae deletion strains, locus YMR263W, strain SAP30, hits give low values 1 | S. cerevisiae deletion strains, locus YMR307W, strain GAS1, hits give low values 0.965 | S. cerevisiae deletion strains, locus YNL067W, strain RPL9B, hits give low values 1.01 | S. cerevisiae deletion strains, locus YNL071W, strain lat1, hits give low values 0.983 | S. cerevisiae deletion strains, locus YNL153C, strain GIM3, hits give low values 1 | S. cerevisiae deletion strains, locus YNL183C, strain NPR1, hits give low values 0.931 | S. cerevisiae deletion strains, locus YNL209W, strain ssb2, hits give low values 0.977 | S. cerevisiae deletion strains, locus YNL233W, strain BNI4, hits give low values 1.01 | S. cerevisiae deletion strains, locus YNL248C, strain rpa49, hits give low values 1.01 | S. cerevisiae deletion strains, locus YNL250W, strain rad50, hits give low values 0.991 | S. cerevisiae deletion strains, locus YNL271C, strain bni1, hits give low values 1.01 | S. cerevisiae deletion strains, locus YNL298W, strain CLA4, hits give low values 0.991 | S. cerevisiae deletion strains, locus YNL307C, strain MCK1, hits give low values 1.03 | S. cerevisiae deletion strains, locus YNL322C, strain KRE1 (second series), hits give low values 0.968 | S. cerevisiae deletion strains, locus YNR049C, strain mso1, hits give low values 0.959 | S. cerevisiae deletion strains, locus YNR052C, strain pop2, hits give low values 0.984 | S. cerevisiae deletion strains, locus YOL006C, strain TOP1, hits give low values 1.14 | S. cerevisiae deletion strains, locus YOL012C, strain htz1 0.856 | S. cerevisiae deletion strains, locus YOL147C, strain pex11, hits give low values 1.01 | S. cerevisiae deletion strains, locus YOR001W, strain rrp6, hits give low values 0.988 | S. cerevisiae deletion strains, locus YOR061W, strain CKA2, hits give low values 0.999 | S. cerevisiae deletion strains, locus YOR069W, strain VPS5, hits give low values 1.01 | S. cerevisiae deletion strains, locus YOR070C, strain gyp1, hits give low values 0.975 | S. cerevisiae deletion strains, locus YOR080W, strain dia2, hits give low values 0.984 | S. cerevisiae deletion strains, locus YOR083W, strain WHI5, hits give low values 1 | S. cerevisiae deletion strains, locus YOR106W, strain vam3, hits give low values 0.926 | S. cerevisiae deletion strains, locus YOR136W, strain idh2, hits give low values 1.01 | S. cerevisiae deletion strains, locus YOR144C, strain elg1, hits give low values 0.993 | S. cerevisiae deletion strains, locus YOR184W, strain ser1, hits give low values 1.01 | S. cerevisiae deletion strains, locus YOR231W, strain MKK1, hits give low values 0.983 | S. cerevisiae deletion strains, locus YOR265W, strain rbl2, hits give low values 0.991 | S. cerevisiae deletion strains, locus YOR270C, strain vph1, hits give low values 0.864 | S. cerevisiae deletion strains, locus YOR290C, strain snf2, hits give low values 0.962 | S. cerevisiae deletion strains, locus YOR316C, strain cot1, hits give low values 1 | S. cerevisiae deletion strains, locus YPL051W, strain arl3, hits give low values 0.995 | S. cerevisiae deletion strains, locus YPL078C, strain atp4, hits give low values 0.981 | S. cerevisiae deletion strains, locus YPL106C, strain sse1, hits give low values 0.906 | S. cerevisiae deletion strains, locus YPL240C, strain hsp82, hits give low values 0.999 | S. cerevisiae deletion strains, locus YPL256C, strain CLN2, hits give low values 0.971 | S. cerevisiae deletion strains, locus YPR119W, strain clb2, hits give low values 0.985 | S. cerevisiae deletion strains, locus YPR141C, strain kar3, hits give low values 1 | S. cerevisiae deletion strains, locus YPR163C, strain tif3, hits give low values 0.99 | S. cerevisiae deletion strains, locus YPR167C, strain met16, hits give low values 1.02 | S. cerevisiae deletion strains, strain wtn01, hits give low values 0.997 | S. cerevisiae strains, strain wild type, hits give low values 1

— PubChem BioAssay AID1159580 (chemical genetic matrix, 2015)
